In one test the test system is PPARg:RXRa IVT, anti-PPARg (NR concentration 270 nM, RXRa partner concentration 90 nM). As to the kind of experiment: PBM binding z-score (relative to random genomic background probes); higher = stronger binding; sequences stand for … in GC…GCGATTGACAGCGTAGAATGAAGG
In short, it runs like this: (§1)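 For binding z-scores, the reference was random background probes on custom Agilent 4×180K protein-binding microarrays. These arrays were incubated 1 h with ligand-free nuclear receptor dimers in PBS pH 7.4, 2% milk, 0.02% Triton X-100, 1 mM DTT, 0.2 mg/mL BSA and 0.4 mg/ml salmon testes DNA. Fluorescence was scanned after antibody detection of each partner (one per run) and regression-normalized.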
Take CGTCAAAGTTCAACCAAGGTAACGTAAAGCACGC: the PBM binding z-score worked out at 2.22.

Regarding GATACAGGGTCAGTTAGAGGCCAGAGTATGGAAA, the PBM binding z-score was found to be 1.82.

For the sequence ACATGTAGGTTAGCTGGGGTCATTCAGACTAGGC, the PBM binding z-score is 4.97.

The sequence TCTATTAGTTGATTAGGGCAAACGAAACAGCGGA came in with a PBM binding z-score of 1.04.

AGTCAAAGTTCAGGACGAGGTAACCTAAAGCACG: the PBM binding z-score is 2.2.

CGTCCAAGGTCAGGGAGGTCAGTGAATGCCGAGT returned a PBM binding z-score of 3.53.

For the sequence GCGACTGGGGCATCAGCAGGTTAACATAACTTAA, the PBM binding z-score came out at 3.26.

CCTACTGGGCCAAGGTCATTGATCAGTCAAAGCA: the PBM binding z-score amounted to 4.5.

As for TAGCCTAGGTCATGCGGGCCAGTCTAGTGTCGGC, the PBM binding z-score worked out at 2.93.

Regarding ATCGAAAGGTCGAAGGTGAGTTTACCCACCCGAA, the PBM binding z-score was 2.21.

For the sequence GCAGACAGGTGAAACGTAGGTAACTCAGGGTGGC, the PBM binding z-score was determined as 0.679.

TCATACAGGTGAAGGTAACTCAGGTACGCAGTCG: the PBM binding z-score came out at 2.45.

Consider TAGCCTAGGTCATTCAGGGGCCAATATAGAAAGC, for which the PBM binding z-score came out at 2.85.

Sequence CCTCACGGGTCAAGGTTATAGCACGGGTGGTACG displayed a PBM binding z-score of 1.85.

In turn, TCGAGTGGGTTAGTCGGGGCATTCAGCCAACATA had a PBM binding z-score of 1.4.

On to CAAACTAGGCCAAAGGTCAAAGTCGAGCCAACCA, for which the PBM binding z-score was determined as 7.78.

As for CAAACTAGGGCACCGGAAGGTCAAAGTCCGCATG, the PBM binding z-score was 7.55.

For CTCGAAATGTCGGTTGAGGTGAGTATACGGATAA, the PBM binding z-score was 0.503.

The next test has as its system PPARg DBDmut:RXRa IVT, anti-PPARg (DBD mutation: PPARg1 K132A/R137A, NR concentration 270 nM, RXRa partner concentration 90 nM). The test is described as above. In a few lines: as §1
In the case of CCTAGTGGGCCATTCAGAGGTCATTGATCATATG, the PBM binding z-score was determined as 1.45.

Regarding TAGCCTAGGTCATGGTCCAGTATACCACGCGAAC, the PBM binding z-score stood at 0.0262.

Turning to CAAACTAGGTCAAAGGTCTAAGTCGAGCCAACCA, the PBM binding z-score is 8.12.

The sequence CCTACTGGGCCATCAGGTCATAGATATCAACGTT yielded a PBM binding z-score of 0.923.

The sequence TCTATTAGTTGGTTAGGGCAACCGAAACAGCGGA registered a PBM binding z-score of 1.18.

On to CGTCCAAGGTTAGCAGGTCAGTGAAAGCGACGTG, for which the PBM binding z-score is -0.8.

GGTGCTAGGTCAGGTTGGTCAGCTAACGGGTACG returned a PBM binding z-score of -0.502.

TTACCAAGGTGGGCTGAGGTCGTTGATCCAACTC had a PBM binding z-score of -0.362.

In turn, CAAACTAGGTCAAAGGTCATAGTCGAGCCAACCA had a PBM binding z-score of 3.36.

As for GCTGTTAGTTGAAAGGGCAACCGAATGATTCTCG, the PBM binding z-score turned out to be 0.463.

As to CGAACTAGGTCAGCCAGGACAGTGAATACATTGA, the PBM binding z-score turned out to be 1.49.

Turning to CCTACTGGGCCATCAGGTCATGGATATCAACGTT, the PBM binding z-score is 1.99.

For GGAACGAGGGCATTCGAGTTGATGGCATGGCGAT, the PBM binding z-score is -0.485.

Turning to TAGCCTTGGTCAGATCGGGCCAGTATACGCTATA, the PBM binding z-score is -0.203.

The sequence AGAATGAGGTTAAGATCAGGGACACAGAATACAT yielded a PBM binding z-score of 1.64.

The sequence AGTCAAAGTTCACTAGGTGACGTAAGATTCAGCT came in with a PBM binding z-score of 1.29.

Consider GCTGCTAGGTCAACTGATGGTCAGTTAAAGCTCG, for which the PBM binding z-score is -0.118.

Regarding GGCACGAGGGCATTCGAGTTGATAGCATGGCGAT, the PBM binding z-score is -1.13.

Regarding ACTCGGAGGACAAAGGTCAGAGCAACGCCAGTGA, the PBM binding z-score was found to be 0.771.

In the case of ACTCGGAGAACAAAGGTCAGAGCTACGCCAGTGA, the PBM binding z-score was 0.171.

Turning to TAGCCTAGGTCATGGGCCCGTATACCACGCGAAC, the PBM binding z-score is -0.0541.

Turning to ATATGTAGATTAAGGGTCATTCAGGTTGGTTCGC, the PBM binding z-score worked out at 1.32.

With CGTCAAAGTTCAACCAAGGTAACGTAAAGCACGC, the PBM binding z-score turned out to be 0.566.

For GATACAGGGTCAGTTAGAGGCCAGAGTATGGAAA, the PBM binding z-score was found to be 0.545.

ACATGTAGGTTAGCTGGGGTCATTCAGACTAGGC showed a PBM binding z-score of 2.39.

Consider TCTATTAGTTGATTAGGGCAAACGAAACAGCGGA, for which the PBM binding z-score was found to be 0.889.

AGTCAAAGTTCAGGACGAGGTAACCTAAAGCACG displayed a PBM binding z-score of 0.0369.

CGTCCAAGGTCAGGGAGGTCAGTGAATGCCGAGT registered a PBM binding z-score of -0.257.

For GCGACTGGGGCATCAGCAGGTTAACATAACTTAA, the PBM binding z-score is -0.488.

On to CCTACTGGGCCAAGGTCATTGATCAGTCAAAGCA, for which the PBM binding z-score is -0.374.

TAGCCTAGGTCATGCGGGCCAGTCTAGTGTCGGC displayed a PBM binding z-score of 0.182.

The sequence ATCGAAAGGTCGAAGGTGAGTTTACCCACCCGAA returned a PBM binding z-score of 0.513.

For GCAGACAGGTGAAACGTAGGTAACTCAGGGTGGC, the PBM binding z-score is -0.482.

As to TCATACAGGTGAAGGTAACTCAGGTACGCAGTCG, the PBM binding z-score worked out at 0.347.

In turn, TAGCCTAGGTCATTCAGGGGCCAATATAGAAAGC returned a PBM binding z-score of 0.373.

CCTCACGGGTCAAGGTTATAGCACGGGTGGTACG came in with a PBM binding z-score of 0.133.

Regarding TCGAGTGGGTTAGTCGGGGCATTCAGCCAACATA, the PBM binding z-score was determined as 0.134.

CAAACTAGGCCAAAGGTCAAAGTCGAGCCAACCA gave a PBM binding z-score of 2.58.

As to CAAACTAGGGCACCGGAAGGTCAAAGTCCGCATG, the PBM binding z-score turned out to be 1.16.

Turning to CTCGAAATGTCGGTTGAGGTGAGTATACGGATAA, the PBM binding z-score came to 0.298.

Another test has as its system PPARg DBDmut IVT, anti-PPARg (DBD mutation: PPARg1 K132A/R137A, NR concentration 270 nM). The description is as above. In short, it runs like this: as §1
CCTAGTGGGCCATTCAGAGGTCATTGATCATATG registered a PBM binding z-score of 0.315.

The sequence TAGCCTAGGTCATGGTCCAGTATACCACGCGAAC gave a PBM binding z-score of -0.185.

Consider CAAACTAGGTCAAAGGTCTAAGTCGAGCCAACCA, for which the PBM binding z-score came out at 5.58.

Sequence CCTACTGGGCCATCAGGTCATAGATATCAACGTT gave a PBM binding z-score of -0.119.

In turn, TCTATTAGTTGGTTAGGGCAACCGAAACAGCGGA had a PBM binding z-score of 0.941.

In turn, CGTCCAAGGTTAGCAGGTCAGTGAAAGCGACGTG registered a PBM binding z-score of -0.782.

In the case of GGTGCTAGGTCAGGTTGGTCAGCTAACGGGTACG, the PBM binding z-score is -0.0479.

The sequence TTACCAAGGTGGGCTGAGGTCGTTGATCCAACTC registered a PBM binding z-score of -0.213.

In turn, CAAACTAGGTCAAAGGTCATAGTCGAGCCAACCA yielded a PBM binding z-score of 4.08.

As to GCTGTTAGTTGAAAGGGCAACCGAATGATTCTCG, the PBM binding z-score is 0.0066.

CGAACTAGGTCAGCCAGGACAGTGAATACATTGA: the PBM binding z-score was found to be 0.655.

Turning to CCTACTGGGCCATCAGGTCATGGATATCAACGTT, the PBM binding z-score worked out at 0.266.

Take GGAACGAGGGCATTCGAGTTGATGGCATGGCGAT: the PBM binding z-score is -0.554.

In turn, TAGCCTTGGTCAGATCGGGCCAGTATACGCTATA gave a PBM binding z-score of -1.18.

In turn, AGAATGAGGTTAAGATCAGGGACACAGAATACAT yielded a PBM binding z-score of 0.953.

AGTCAAAGTTCACTAGGTGACGTAAGATTCAGCT: the PBM binding z-score was found to be 0.955.

Sequence GCTGCTAGGTCAACTGATGGTCAGTTAAAGCTCG gave a PBM binding z-score of -0.331.

Turning to GGCACGAGGGCATTCGAGTTGATAGCATGGCGAT, the PBM binding z-score was -1.45.

In turn, ACTCGGAGGACAAAGGTCAGAGCAACGCCAGTGA came in with a PBM binding z-score of -0.247.

For ACTCGGAGAACAAAGGTCAGAGCTACGCCAGTGA, the PBM binding z-score is -0.0554.

In turn, TAGCCTAGGTCATGGGCCCGTATACCACGCGAAC had a PBM binding z-score of -0.484.

Sequence ATATGTAGATTAAGGGTCATTCAGGTTGGTTCGC displayed a PBM binding z-score of 1.38.

As for CGTCAAAGTTCAACCAAGGTAACGTAAAGCACGC, the PBM binding z-score amounted to 0.664.

In turn, GATACAGGGTCAGTTAGAGGCCAGAGTATGGAAA had a PBM binding z-score of 0.433.

As for ACATGTAGGTTAGCTGGGGTCATTCAGACTAGGC, the PBM binding z-score came to 2.35.

For TCTATTAGTTGATTAGGGCAAACGAAACAGCGGA, the PBM binding z-score is 1.04.

AGTCAAAGTTCAGGACGAGGTAACCTAAAGCACG came in with a PBM binding z-score of 0.548.

As for CGTCCAAGGTCAGGGAGGTCAGTGAATGCCGAGT, the PBM binding z-score was -1.31.

The sequence GCGACTGGGGCATCAGCAGGTTAACATAACTTAA yielded a PBM binding z-score of -1.04.

The sequence CCTACTGGGCCAAGGTCATTGATCAGTCAAAGCA yielded a PBM binding z-score of -1.03.

Take TAGCCTAGGTCATGCGGGCCAGTCTAGTGTCGGC: the PBM binding z-score was determined as 0.146.

ATCGAAAGGTCGAAGGTGAGTTTACCCACCCGAA gave a PBM binding z-score of 0.511.

Sequence GCAGACAGGTGAAACGTAGGTAACTCAGGGTGGC registered a PBM binding z-score of -0.518.

For the sequence TCATACAGGTGAAGGTAACTCAGGTACGCAGTCG, the PBM binding z-score is 1.84.

TAGCCTAGGTCATTCAGGGGCCAATATAGAAAGC came in with a PBM binding z-score of 1.2.

In turn, CCTCACGGGTCAAGGTTATAGCACGGGTGGTACG had a PBM binding z-score of 0.0961.

Take TCGAGTGGGTTAGTCGGGGCATTCAGCCAACATA: the PBM binding z-score was -0.527.

CAAACTAGGCCAAAGGTCAAAGTCGAGCCAACCA yielded a PBM binding z-score of 1.59.

In turn, CAAACTAGGGCACCGGAAGGTCAAAGTCCGCATG returned a PBM binding z-score of 0.324.

In turn, CTCGAAATGTCGGTTGAGGTGAGTATACGGATAA registered a PBM binding z-score of 0.408.

Source of the values: the supplement of paper PMC6555819.
